Compounds without any hit were thinned out: in the full panel of roughly 83,000, 20% have a hit.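 Activity criterion: percent growth below 10, measured after cells in 96-well plates were exposed to a single compound concentration for 48 hours.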 Unmarked numbers belong to inactive results. Active and inactive are the calls of the source.
Tests used:
Test in all cases: NCI-60 one-dose screen, 48 h (100 = growth as untreated, 0 = no growth, -100 = all killed)
Details in all cases: 10 µM unless noted
[1] = tested on: NCI-H23 lung
[2] = tested on: NCI-H226 lung
[3] = tested on: NCI-H322M lung
[4] = tested on: HOP-62 NSCLC
[5] = tested on: NCI-H460 lung
[6] = tested on: HOP-92 NSCLC
[7] = tested on: NCI-H522 lung
[8] = tested on: A549/ATCC NSCLC
[9] = tested on: 786-0 renal
[10] = tested on: COLO 205 colon

Compound | growth [1] | growth [2] | growth [3] | growth [4] | growth [5] | growth [6] | growth [7] | growth [8] | growth [9] | growth [10]
C=C(C)[C@@H]1CC[C@]2(C(=O)O)CC[C@]3(C)[C@H](CC[C@@H]4[C@@]5(C)C[C@@H](CC#Cc6ccccc6)C(=O)C(C)(C)[C@@H]5CC[C@]43C)[C@@H]12 | 25.2% | 28.5% | 31.9% | 32.5% | 24.1% | 48.2% | 11.6% | 25.3% | 35.3% | 20.8%
COc1ccc(-c2cn(-c3ccc(Cl)cc3)c(=S)[nH]2)cc1OC | 89.6% | 63.2% | 57.4% | 38.4% | 37.9% | 81.8% | 49.4% | 72% | 1.85% (active) | 44.2%
CSc1nc(-c2ccco2)c2c(N)[nH]nc2n1 | 97.7% | 102% | 97.8% | 84.6% | 97.6% | 109% | 79.4% | 100% | 93.4% | 123%
O=C(/C(=C\c1c(-c2ccccc2)[nH]c2ccccc12)S(=O)(=O)c1ccccc1)c1ccccc1 | 47.9% | 53.6% | 67.6% | 64.5% | 37.8% | -4.34% (active) | -12.2% (active) | 44.6% | 68.1% | 70.8%
CNCc1cccc2c1OCCOCCOCCN(CCN1CCOCC1)S(=O)(=O)c1ccc(cc1)-c1cnc(N)c(n1)C(=O)N2 | 42.3% | 78.4% | 49.8% | 100% | 30.7% | 87.9% | 49% | 46.4% | 10.6% | 22.3%
NCCN1CCNCC1 | 94.6% | 89.6% | 116% | 103% | 108% | 100% | 91.4% | 102% | 101% | 122%
COc1cc(-c2csc(NC(=O)Nc3ccc(C(F)(F)F)cc3)n2)cc(OC)c1OC | 2.62% (active) | 0.0527% (active) | 33.5% | 9.05% (active) | 4.98% (active) | -24.5% (active) | -25% (active) | 5.16% (active) | -10% (active) | -44.4% (active)
C#C[C@@]1(O)[C@@H](CO)O[C@@H](n2cc(Br)c3c(N)ncnc32)[C@@H]1O | 2.83% (active) | 21.2% | 1.46% (active) | -5.18% (active) | -36% (active) | -27.2% (active) | -30.7% (active) | -51.8% (active) | -48.5% (active) | -36.8% (active)
N#CC1(C#N)C2=C(CCCC2)NC(c2c(F)cccc2Cl)C1(C#N)C#N (stereo not given) | 82% | 92.1% | 91.1% | 72.1% | 95.1% | 42.9% | -14.1% (active) | 92.6% | 88.7% | 91.4%
CCN1CCC[C@H]1c1cc(O)c2c(c1OC)C[C@H]1C[C@H]3[C@H](N)C(=O)C(C(N)=O)=C(O)[C@@]3(O)C(=O)C1=C2O | -16.7% (active) | 1.47% (active) | -2.43% (active) | -12% (active) | 2.84% (active) | -3.43% (active) | -21.4% (active) | 6.12% (active) | 3.89% (active) | -18.7% (active)
Cc1c(Cl)cccc1NC(=O)c1sc2nc3c(cc2c1N)CN(Cc1ccccc1)CC3 | 66.1% | 72.3% | 73.1% | 38.4% | 22% | 51.8% | 0.814% (active) | 58.6% | 42.9% | 51.5%
CC1CCN(CCCCCOc2ccc3oc4cc(Cl)ccc4c(=O)c3c2)CC1 | 87.7% | 113% | 73.8% | 82.2% | 36.3% | 93.6% | 69.9% | 68.6% | 65.1% | 36.6%
COc1cc(NC(=O)Nc2cnc(Nc3ccc(N4CCOCC4)cc3)nc2Oc2ccc(C(F)(F)F)cc2)cc(OC)c1 | 105% | 97.7% | 106% | 95.5% | 105% | 99% | 95.9% | 103% | 109% | 127%

From PubChem BioAssay (NCI)
